We go through nine compounds from PubChem BioAssay.

The structures appear in SMILES notation. Activity calls are given as the source filed them.

A short description of experiment [1]: small molecules captured by biotinylated probe aFSTL3 – biochemical, small-molecule microarray, fluorescence 635/667, stem cell growth factor project, primary screen (AID 1064).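 Further: measures binding of the biotinylated anti-FSTL3 antibody to printed compounds.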 The settings on record: higher = more signal.
A short description of experiment [2]: binders from COS7 lysate, DM2A8 probe, primary screen, torsin A project, cell lysate, small-molecule microarray, fluorescence 635/667 (AID 1065). The settings on record: higher = more signal, COS7 lysate expressing mutant human TOR1A.
Experiment [3] in a line: small molecules captured by biotinylated probe aFGF2 – biochemical, small-molecule microarray, fluorescence 635/667, stem cell growth factor project, primary screen (AID 1067).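 Further: measures binding of biotinylated aFGF2 protein to printed compounds on slides; z-score merges feature fluorescence and signal-to-noise across triplicate slides.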 Particulars: higher = more signal.
The nature of experiment [4]: small molecules captured by biotinylated probe aFGF10 – biochemical, small-molecule microarray, fluorescence 635/667, stem cell growth factor project, primary screen (AID 1071).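 Further: score merges 667 nm spot intensity and signal to noise from triplicate slides.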 Particulars: higher = more signal.
For experiment [5], the target named is Neurogenic locus notch homolog protein 2 (Homo sapiens) (UniProt Q04721). Put plainly: small molecules binding Notch2 protein – biochemical, small-molecule microarray, 635 nm fluorescence, stem cell growth factors, primary screen (AID 1073). The settings on record: higher = more signal.
The target of experiment [6] is Pro-neuregulin-1, membrane-bound isoform (Homo sapiens) (UniProt Q02297). Briefly: small molecules binding neuregulin-1 protein – biochemical, small-molecule microarray, fluorescence 635/667, psychiatric disease protein project, primary screen (AID 1075).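 Further: score combines 667 nm spot fluorescence with signal to noise.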 Particulars: NRG1 binding, 635 nm fluorescence, higher = more signal.
Experiment [7] relates to Neuregulin-1 EGF-like domain. Put plainly: small molecules binding NRG1 EGF domain – biochemical, small-molecule microarray, 635 nm fluorescence, primary screen (AID 1081).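 Further: binding of the protein to compounds printed on small-molecule microarray slides.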 The settings on record: higher = more signal.
Experiment [8] in a line: FRG1 expression reporter modulators in myotubes – cell-based, C2C12 myotubes, firefly/Renilla luciferase, luminescence, FRG1 inhibition for FSHD, primary screen (AID 1084). Particulars: FRG1 promoter luciferase, higher = more signal, called active from +8 up or from −8 down.
The nature of experiment [9]: small molecules captured by biotinylated probe aFST – biochemical, small-molecule microarray, fluorescence 635/667, stem cell growth factor project, primary screen (AID 1086).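 Further: score merges 667 nm fluorescence with signal-to-noise of each printed compound spot.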 The settings on record: higher = more signal.
Experiment [10] in a line: binders of probe aHhip on microarray, primary screen, stem cell growth factor project, biochemical, small-molecule microarray, fluorescence 635/667 (AID 1087).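 Further: score merges spot fluorescence at 667nm with spot signal to noise ratio.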 Particulars: higher = more signal.
Experiment [11] concerns PRMT1 (protein arginine N-methyltransferase 1). Briefly: small molecules binding arginine methyltransferase PRMT1 – biochemical, small-molecule microarray, 635 nm fluorescence, primary screen (AID 1088).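 Further: binding of Prmt1 protein to compounds spotted on small-molecule microarray slides.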 The settings on record: higher = more signal.
Experiment [12] is described as follows: growth effects on S. cerevisiae YJM789 – YJM789 clinical isolate, OD600, 24 h, basal, primary screen (AID 1089).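 Further: growth of clinical yeast isolate S. cerevisiae YJM 789 seeded 1000 cells per well; test concentration not given here.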 Particulars: higher = more signal, called active from +8 up or from −8 down.
Experiment [13] is described as follows: S. pombe growth modifiers, basal conditions – strain 972, OD600, 24 h, no modulator, primary screen (AID 1090).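 Further: basal condition with compound alone and no growth modifier present; test concentration not given here.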 Particulars: S. pombe 972 growth, higher = more signal, called active from +8 up or from −8 down.
The nature of experiment [14]: budding yeast growth modifiers under rapamycin – strain BY4716, OD600, 96 h, primary screen (AID 1091). Further: test concentration not given here. Particulars: S. cerevisiae BY4716 + rapamycin, higher = more signal, called active from +8 up or from −8 down.
Experiment [15] has as its target Torsin-1A-interacting protein 2 (Homo sapiens) (UniProt Q8NFQ8). Briefly: small molecules binding lysate-expressed LULL1 – cell lysate, human LULL1 lysate, 635/667 nm fluorescence, primary screen (AID 1092).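 Further: probe is lysate of COS7 cells overexpressing human LULL1; score merges per-feature 667 nm fluorescence with signal-to-noise.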 The settings on record: small-molecule microarray, hLULL1 lysate binding, 635 nm fluorescence; higher = more signal.
Experiment [16] in a line: optical density change of DRC41 E. coli – strain DRC41, OD650, 24 h, E. coli filamentation project, primary screen (AID 1093).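 Further: MC1000 strain lacking acrAB efflux and sulA so SOS filamentation is blocked; test concentration not given here.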 Particulars: E. coli DRC41 growth, higher = more signal, called active from +8 up or from −8 down.
Experiment [17] is described as follows: probe aLefty2 binding to arrayed compounds – biochemical, biotinylated probe, 635/667 nm fluorescence, primary screen (AID 1094).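 Further: score merges spot fluorescence near 667 nm with spot signal-to-noise ratio.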 The settings on record: small-molecule microarray, higher = more signal.
For experiment [18], the system named is Noggin (protein binding on small-molecule microarray). Put plainly: small molecules binding Noggin protein – biochemical, 635/667 nm fluorescence, primary screen (AID 1095).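 Further: score merges 667 nm feature fluorescence with signal to noise over triplicate slides.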 The settings on record: 635 nm fluorescence, higher = more signal.
For experiment [19], the target named is Neurogenic locus notch homolog protein 3 (Homo sapiens) (UniProt Q9UM47). Briefly: small molecules binding NOTCH3 protein – biochemical, 635/667 nm fluorescence, primary screen (AID 1096). Particulars: small-molecule microarray, 635 nm fluorescence, higher = more signal.
A short description of experiment [20]: probe aEGFR binding to arrayed compounds – biochemical, biotinylated probe, 635/667 nm fluorescence, primary screen (AID 1097).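 Further: probe is a biotinylated anti-EGFR antibody binding compounds printed on slides; score combines fluorescence near 667 nm and signal to noise of each spot.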 Particulars: small-molecule microarray, higher = more signal.

Neurogenic locus notch homolog protein 3 (Homo sapiens), sequence (Q9UM47 whole entry, looked up): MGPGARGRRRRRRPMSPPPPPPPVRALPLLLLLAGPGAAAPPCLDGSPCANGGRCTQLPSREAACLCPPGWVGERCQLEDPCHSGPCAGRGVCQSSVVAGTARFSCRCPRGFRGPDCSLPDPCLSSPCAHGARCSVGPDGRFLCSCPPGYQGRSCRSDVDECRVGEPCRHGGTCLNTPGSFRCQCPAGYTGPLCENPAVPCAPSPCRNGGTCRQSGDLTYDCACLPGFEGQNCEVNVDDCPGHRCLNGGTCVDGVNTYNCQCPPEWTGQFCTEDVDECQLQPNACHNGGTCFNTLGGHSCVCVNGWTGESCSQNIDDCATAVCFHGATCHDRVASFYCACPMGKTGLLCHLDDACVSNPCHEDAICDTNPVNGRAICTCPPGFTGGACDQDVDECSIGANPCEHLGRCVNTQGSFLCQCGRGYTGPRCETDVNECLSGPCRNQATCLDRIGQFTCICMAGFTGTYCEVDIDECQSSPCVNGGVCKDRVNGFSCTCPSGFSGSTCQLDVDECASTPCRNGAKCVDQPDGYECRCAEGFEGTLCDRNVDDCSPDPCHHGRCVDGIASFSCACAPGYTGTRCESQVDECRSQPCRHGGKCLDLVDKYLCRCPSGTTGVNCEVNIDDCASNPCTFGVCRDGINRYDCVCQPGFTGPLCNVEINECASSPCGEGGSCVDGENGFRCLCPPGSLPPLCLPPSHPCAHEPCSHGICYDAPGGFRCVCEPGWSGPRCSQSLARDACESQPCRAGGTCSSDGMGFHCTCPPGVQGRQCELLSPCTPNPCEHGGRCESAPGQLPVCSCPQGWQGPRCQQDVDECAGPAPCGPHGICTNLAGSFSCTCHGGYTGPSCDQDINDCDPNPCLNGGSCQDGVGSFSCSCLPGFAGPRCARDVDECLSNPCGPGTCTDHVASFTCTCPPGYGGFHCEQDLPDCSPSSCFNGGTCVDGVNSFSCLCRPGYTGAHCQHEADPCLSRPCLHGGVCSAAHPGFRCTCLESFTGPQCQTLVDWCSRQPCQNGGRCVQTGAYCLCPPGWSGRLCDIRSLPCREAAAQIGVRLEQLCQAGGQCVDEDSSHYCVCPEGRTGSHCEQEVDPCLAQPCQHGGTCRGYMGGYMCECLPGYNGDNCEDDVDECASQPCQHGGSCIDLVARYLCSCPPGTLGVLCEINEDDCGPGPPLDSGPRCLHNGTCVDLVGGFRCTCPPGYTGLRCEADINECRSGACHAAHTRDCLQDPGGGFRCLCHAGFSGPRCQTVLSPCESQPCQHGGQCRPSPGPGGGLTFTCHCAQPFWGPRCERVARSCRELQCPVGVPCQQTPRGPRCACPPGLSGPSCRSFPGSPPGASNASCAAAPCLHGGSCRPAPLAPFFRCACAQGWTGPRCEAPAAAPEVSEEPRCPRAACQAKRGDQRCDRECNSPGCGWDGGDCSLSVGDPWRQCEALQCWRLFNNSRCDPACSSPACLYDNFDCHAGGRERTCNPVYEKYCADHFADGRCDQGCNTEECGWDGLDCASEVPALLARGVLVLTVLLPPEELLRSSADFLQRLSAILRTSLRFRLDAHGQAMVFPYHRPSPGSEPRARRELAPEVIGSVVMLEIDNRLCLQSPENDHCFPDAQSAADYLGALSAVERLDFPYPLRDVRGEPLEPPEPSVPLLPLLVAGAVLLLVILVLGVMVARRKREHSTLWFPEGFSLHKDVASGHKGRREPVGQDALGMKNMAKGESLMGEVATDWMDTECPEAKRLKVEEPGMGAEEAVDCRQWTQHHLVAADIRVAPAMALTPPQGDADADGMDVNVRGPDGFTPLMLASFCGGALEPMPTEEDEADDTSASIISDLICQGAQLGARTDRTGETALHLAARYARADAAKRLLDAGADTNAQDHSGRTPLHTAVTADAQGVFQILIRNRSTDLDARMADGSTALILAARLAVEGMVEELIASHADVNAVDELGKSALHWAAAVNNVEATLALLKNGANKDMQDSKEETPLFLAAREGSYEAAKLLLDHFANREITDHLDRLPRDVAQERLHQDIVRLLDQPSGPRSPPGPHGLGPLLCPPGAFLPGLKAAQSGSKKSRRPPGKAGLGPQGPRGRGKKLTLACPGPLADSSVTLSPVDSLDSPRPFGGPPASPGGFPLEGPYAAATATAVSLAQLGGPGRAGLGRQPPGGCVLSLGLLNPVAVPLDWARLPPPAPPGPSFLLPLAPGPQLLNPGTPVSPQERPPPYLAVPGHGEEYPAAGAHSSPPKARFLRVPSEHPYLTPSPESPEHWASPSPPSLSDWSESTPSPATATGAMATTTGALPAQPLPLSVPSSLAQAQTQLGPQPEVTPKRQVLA
Neurogenic locus notch homolog protein 2 (Homo sapiens), sequence (Q04721 whole entry, looked up, canonical isoform): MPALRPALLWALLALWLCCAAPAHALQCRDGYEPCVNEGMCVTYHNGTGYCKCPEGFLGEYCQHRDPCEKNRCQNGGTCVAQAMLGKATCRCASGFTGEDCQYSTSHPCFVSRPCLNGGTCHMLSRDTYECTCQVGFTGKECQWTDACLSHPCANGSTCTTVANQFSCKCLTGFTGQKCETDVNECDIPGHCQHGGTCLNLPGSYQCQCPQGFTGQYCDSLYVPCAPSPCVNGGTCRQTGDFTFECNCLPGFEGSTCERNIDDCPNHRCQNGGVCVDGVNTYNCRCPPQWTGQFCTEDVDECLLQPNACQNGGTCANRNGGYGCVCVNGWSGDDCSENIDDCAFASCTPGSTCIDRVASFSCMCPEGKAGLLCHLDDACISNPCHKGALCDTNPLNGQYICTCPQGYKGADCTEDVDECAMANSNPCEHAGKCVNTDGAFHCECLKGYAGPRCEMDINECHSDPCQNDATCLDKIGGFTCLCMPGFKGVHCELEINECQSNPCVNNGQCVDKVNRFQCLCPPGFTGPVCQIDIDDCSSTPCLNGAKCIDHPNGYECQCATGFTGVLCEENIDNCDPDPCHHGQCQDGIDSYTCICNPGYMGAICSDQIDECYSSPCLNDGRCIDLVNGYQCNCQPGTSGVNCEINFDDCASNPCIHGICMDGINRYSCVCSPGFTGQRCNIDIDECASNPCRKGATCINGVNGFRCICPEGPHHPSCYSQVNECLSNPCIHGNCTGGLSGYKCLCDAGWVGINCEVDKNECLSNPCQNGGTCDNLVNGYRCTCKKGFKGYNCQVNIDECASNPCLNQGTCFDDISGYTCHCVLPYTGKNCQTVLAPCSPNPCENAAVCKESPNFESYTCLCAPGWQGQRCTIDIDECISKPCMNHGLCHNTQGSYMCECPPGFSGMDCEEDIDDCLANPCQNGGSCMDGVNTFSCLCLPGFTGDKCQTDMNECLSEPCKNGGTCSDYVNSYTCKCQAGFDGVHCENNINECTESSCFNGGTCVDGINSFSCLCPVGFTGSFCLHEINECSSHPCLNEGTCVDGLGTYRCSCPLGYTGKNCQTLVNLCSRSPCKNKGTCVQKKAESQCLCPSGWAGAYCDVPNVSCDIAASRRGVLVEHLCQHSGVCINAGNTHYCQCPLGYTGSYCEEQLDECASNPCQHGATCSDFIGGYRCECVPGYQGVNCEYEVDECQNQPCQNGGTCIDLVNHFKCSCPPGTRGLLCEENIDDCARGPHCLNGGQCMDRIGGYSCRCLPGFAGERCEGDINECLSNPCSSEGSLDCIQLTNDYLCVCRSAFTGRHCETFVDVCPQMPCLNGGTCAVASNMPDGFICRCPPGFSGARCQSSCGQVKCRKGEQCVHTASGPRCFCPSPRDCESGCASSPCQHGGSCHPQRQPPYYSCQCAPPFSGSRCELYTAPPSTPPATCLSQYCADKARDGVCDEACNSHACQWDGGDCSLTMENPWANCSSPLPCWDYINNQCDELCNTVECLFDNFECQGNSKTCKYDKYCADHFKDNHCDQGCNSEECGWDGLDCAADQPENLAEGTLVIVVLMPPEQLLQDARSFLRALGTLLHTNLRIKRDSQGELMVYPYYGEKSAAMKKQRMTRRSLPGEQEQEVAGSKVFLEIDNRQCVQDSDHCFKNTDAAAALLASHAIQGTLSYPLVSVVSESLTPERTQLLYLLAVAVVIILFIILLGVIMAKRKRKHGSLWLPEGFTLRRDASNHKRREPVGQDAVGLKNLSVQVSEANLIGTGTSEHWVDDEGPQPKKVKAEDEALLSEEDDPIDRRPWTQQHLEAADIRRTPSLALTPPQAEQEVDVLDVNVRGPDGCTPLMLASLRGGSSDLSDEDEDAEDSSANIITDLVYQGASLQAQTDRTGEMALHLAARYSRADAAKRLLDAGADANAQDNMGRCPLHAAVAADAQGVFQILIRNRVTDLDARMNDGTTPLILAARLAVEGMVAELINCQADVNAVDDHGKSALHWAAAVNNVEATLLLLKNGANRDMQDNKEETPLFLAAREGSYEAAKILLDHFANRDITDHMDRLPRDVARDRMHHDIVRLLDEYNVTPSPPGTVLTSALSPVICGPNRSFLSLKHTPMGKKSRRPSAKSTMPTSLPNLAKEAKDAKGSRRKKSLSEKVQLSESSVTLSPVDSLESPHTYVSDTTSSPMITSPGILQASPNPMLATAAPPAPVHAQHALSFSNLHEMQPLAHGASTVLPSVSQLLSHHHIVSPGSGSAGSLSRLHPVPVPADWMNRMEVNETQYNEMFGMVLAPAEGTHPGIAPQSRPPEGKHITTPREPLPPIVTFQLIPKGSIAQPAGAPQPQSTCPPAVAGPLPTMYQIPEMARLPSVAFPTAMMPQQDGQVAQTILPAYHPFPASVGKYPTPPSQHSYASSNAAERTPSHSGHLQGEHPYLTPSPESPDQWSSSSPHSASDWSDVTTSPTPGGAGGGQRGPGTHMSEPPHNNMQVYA

Take `C=C(COC)C(=O)CC[C@H](OC(=O)c1cccnc1)c1ccccc1OCCO`: the composite z-score in experiment [1] was -0.0665; in experiment [2], 0.903; in [3] it was -0.0004; in experiment [4], 0.675; in experiment [5], 0.928; in experiment [6], 0.599. The composite z-score in [7] is 1.24; in experiment [9], 0.437; in experiment [10], -0.236; in experiment [11] it was 1.56; in experiment [15] it was 1.47; in experiment [17], 0.157. For the same compound, the composite z-score is 1.15 in experiment [18], 1.15 in experiment [19] and -0.0406 in experiment [20]. The z-score was 0.445 (inactive) in experiment [8]; -2.31 (inactive) in [12]; -1.57 (inactive) in [13]; -0.278 (inactive) in [14]; 0.473 (inactive) in experiment [16].
For the compound `NC(=O)[C@@]1(CCS(=O)(=O)c2ccccc2)N=C(c2ccc(OCCCO)cc2)O[C@H]1c1ccccc1`, the composite z-score worked out at 0.287 in experiment [1]; 1.54 in experiment [2]; 0.103 in experiment [3]; 0.58 in experiment [4]; 0.251 in experiment [5]; 0.0342 in experiment [6]. The composite z-score is 1.3 in experiment [7]; 0.893 in experiment [9]; -0.0645 in [10]; 1.54 in experiment [11]; 3.6 in [15]; -0.046 in experiment [17]. The composite z-score in [18] is -0.316; in experiment [19], 0.667; in [20], -0.0703. The z-score in experiment [8] is -1.19 (inactive); in experiment [12], -0.0366 (inactive); in experiment [13], -1.58 (inactive); in [14], -0.918 (inactive); in experiment [16], 0.515 (inactive).
Consider `NC(=O)NCC#Cc1ccc2c(c1)[C@]1(C(=O)N2)[C@H](c2ccc(O)cc2)N2[C@H](c3ccccc3)[C@H](c3ccccc3)OC(=O)[C@H]2[C@@H]1C(=O)N1CCN(c2ncccn2)CC1`, for which the composite z-score in experiment [1] came to 0.687; in experiment [2], 0.585; in experiment [3], 0.0021; in [4], 0.516; in experiment [5], 0.0269; in [6], 0.302. Also, the composite z-score in experiment [7] was 0.562; in experiment [9] it was 0.38; in experiment [10], -0.191; in [11] it was 1.01; in experiment [15] it was 1.45; in [17], 0.28. Besides, the composite z-score was -0.228 in [18], -0.334 in experiment [19] and 0.0193 in [20]. Also, the z-score was -1.09 (inactive) in experiment [8]; 0.113 (inactive) in [12]; -0.923 (inactive) in [13]; 1.6 (inactive) in experiment [14]; 1.1 (inactive) in experiment [16].
As to `CCCCN1CC=CC23O[C@@H]4/C=C\CCCOC(=O)C4[C@H]2C(=O)N(C(C)CO)[C@@H]3C1=O` (stereo not given in full), the composite z-score in experiment [1] is -0.0235; in experiment [2] it was -0.809; in [3], -0.0963; in experiment [4], -0.272; in [5], -0.327; in experiment [6], 0.223. The composite z-score in experiment [7] was 1.19; in experiment [9], -0.375; in experiment [10], -0.261; in [11], -0.376; in experiment [15] it was -0.0431; in experiment [17], -0.282. The composite z-score in [18] was 0.16; in experiment [19] it was -0.0087; in [20], -0.233. In addition, the z-score was -1.01 (inactive) in experiment [8]; -0.0849 (inactive) in experiment [12]; -0.958 (inactive) in [13]; -0.417 (inactive) in experiment [14]; 0.315 (inactive) in experiment [16].
In the case of `C=CC[C@]1(C(=O)NCCN2CCOCC2)N=C(c2ccc(OCCCO)cc2)O[C@H]1c1ccccc1N=[N+]=[N-]`, the composite z-score stood at 1.13 in experiment [1]; 0.562 in [2]; 0.178 in [3]; 0.32 in experiment [4]; 0.832 in [5]; 1.56 in experiment [6]. For the same compound, the composite z-score in experiment [7] came out at 1.14; in experiment [9] it was 1.08; in experiment [10], 0.176; in experiment [11] it was 1.58; in [15], 3; in experiment [17], 0.432. Moreover, the values for the composite z-score in experiment [18], in experiment [19] and in [20] were 0.0879, 0.991 and 0.509, respectively. Besides, the z-score is 1.98 (inactive) in experiment [8]; -0.941 (inactive) in experiment [12]; -1.41 (inactive) in experiment [13]; -0.523 (inactive) in experiment [14]; 1.74 (inactive) in experiment [16].
Take `COc1ccc(CCNC(=O)[C@@]2(C)c3ccccc3C(=O)N(Cc3ccccc3)[C@H]2c2ccc(CO)cc2)cc1`: the composite z-score in [1] is -0.277; in [2], 1.25; in experiment [3], 0.0626; in experiment [4] it was 0.299; in [5] it was 1.24; in [6], 1.67. Also, the composite z-score in experiment [7] stood at 1.44; in experiment [9], 0.851; in experiment [10], 0.0286; in experiment [11], 1.53; in experiment [15] it was 3.05; in [17], 0.166. In addition, the composite z-score is 1.33 in [18], 1.07 in experiment [19] and 0.0192 in [20]. Further, the z-score in experiment [8] is -3.66 (inactive); in experiment [12] it was -1.25 (inactive); in [13], -1.1 (inactive); in experiment [14], -0.648 (inactive); in experiment [16] it was -0.0282 (inactive).
For `CCN(CC)c1ccc(N2CC=CC34O[C@@H]5/C=C\CCC(C)OC(=O)C5[C@H]3C(=O)N(CCCCCCO)[C@@H]4C2=O)cc1` (stereo not given in full), the composite z-score was 0.142 in [1]; 0.19 in experiment [2]; -0.0766 in [3]; 0.69 in experiment [4]; -0.498 in experiment [5]; 0.374 in experiment [6]. Besides, the composite z-score was 1.4 in [7]; -0.32 in experiment [9]; 0.0373 in experiment [10]; -0.661 in experiment [11]; 0.989 in experiment [15]; -0.204 in experiment [17]. Besides, the composite z-score was -0.668 in [18], -0.318 in experiment [19] and -0.21 in [20]. Further, the z-score in experiment [8] was 0.316 (inactive); in [12] it was -0.13 (inactive); in experiment [13] it was -0.147 (inactive); in [14], 0.252 (inactive); in experiment [16], 0.477 (inactive).
Consider `CC1CC/C=C\[C@H]2OC34C=CCN(Cn5nnc6ccccc65)C(=O)[C@H]3N(CCCO)C(=O)[C@@H]4C2C(=O)O1` (stereo not given in full), for which the composite z-score in experiment [1] was 0.536; in [2], -1.14; in experiment [3], -0.0973; in experiment [4] it was -0.988; in [5], -0.955; in experiment [6], 1.38. The composite z-score is 1.57 in [7]; -0.474 in experiment [9]; -0.196 in experiment [10]; -0.749 in [11]; 0.389 in experiment [15]; -0.0499 in experiment [17]. The composite z-score in [18] is -0.511; in experiment [19], 0.0174; in experiment [20] it was -0.192. The z-score in experiment [8] was -0.275 (inactive); in [12], 0.175 (inactive); in experiment [13] it was -0.463 (inactive); in experiment [14] it was 0.203 (inactive); in [16], 1.82 (inactive).
As for `COc1ccccc1CN1C(=O)c2ccccc2[C@](Cc2ccccc2I)(C(=O)NCc2ccccc2)[C@@H]1c1ccc(CO)cc1`, the composite z-score is 0.317 in experiment [1]; 1.33 in experiment [2]; -0.0614 in experiment [3]; 0.197 in experiment [4]; 0.106 in experiment [5]; 0.923 in [6]. Besides, the composite z-score came to 0.535 in experiment [7]; 0.182 in [9]; 0.154 in experiment [10]; 1.02 in experiment [11]; 2.22 in [15]; 0.0023 in [17]. Further, the composite z-score was -0.373 in experiment [18], -0.418 in experiment [19] and -0.0432 in experiment [20]. Also, the z-score was -1.13 (inactive) in [8]; -0.295 (inactive) in experiment [12]; -0.127 (inactive) in experiment [13]; -0.694 (inactive) in experiment [14]; 0.106 (inactive) in experiment [16].
